Measured values reported in PubChem BioAssay AID1851 (National Center for Advancing Translational Sciences (NCATS), 2009).
The campaign covered roughly 16,000 compounds. About 5,700 (36%) were called active. About 24% were inconclusive and are not listed. Some of the results follow. Unmarked numbers belong to inactive results. Calls come from the whole dose curve; as a rule, active = well fitted curve in the direction sought with a large enough effect; inconclusive = small, poorly fitted or top-dose-only effect, or effect the other way; inactive = no such curve, though single readings can be large or run the other way.

Each compound was assayed against Cytochrome P450 1A2 (Homo sapiens) (UniProt P05177) (assay: Cytochrome panel assay with activity outcomes). Conditions: recombinant CYP, pro-luciferin dealkylation, luminescence, p450-cyp1a2; series mostly up to 57.1 µM.
% is set by controls: 0 for no effect and ±100 for the full control effect.

Cytochrome P450 1A2 (Homo sapiens), sequence (P05177 whole entry, looked up): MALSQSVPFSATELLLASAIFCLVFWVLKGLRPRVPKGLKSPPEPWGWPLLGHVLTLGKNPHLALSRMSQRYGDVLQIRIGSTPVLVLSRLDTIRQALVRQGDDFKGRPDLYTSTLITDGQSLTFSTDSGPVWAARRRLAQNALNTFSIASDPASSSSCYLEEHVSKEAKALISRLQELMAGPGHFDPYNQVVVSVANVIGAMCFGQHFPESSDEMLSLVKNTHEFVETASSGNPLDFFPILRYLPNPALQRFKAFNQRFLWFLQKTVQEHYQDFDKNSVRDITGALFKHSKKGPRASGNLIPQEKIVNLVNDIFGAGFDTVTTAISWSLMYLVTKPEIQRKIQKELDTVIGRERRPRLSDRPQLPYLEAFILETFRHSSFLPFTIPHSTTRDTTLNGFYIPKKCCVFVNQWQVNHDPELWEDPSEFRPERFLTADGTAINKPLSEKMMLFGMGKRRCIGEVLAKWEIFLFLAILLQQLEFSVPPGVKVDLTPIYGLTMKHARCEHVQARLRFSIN

| SMILES | AC50 | activity, negative = inhibition |
| --- | --- | --- |
| COc1cccc(-c2cc(NCc3cccnc3)ncn2)c1 | 0.631 µM (active) | – |
| O=C(c1cc(C(F)(F)F)cc(C(F)(F)F)c1)N1CCC[C@@]2(CCN(c3ccncc3)C2)C1 | inactive | – |
| Cc1nc2ccc3nc(NC(=O)c4ccc(S(=O)(=O)N5CCOCC5)cc4)sc3c2s1 | inactive | – |
| Cc1c(Cl)cccc1NC(=O)c1ccc(-n2ccnc2)nc1 | 0.794 µM (active) | – |
| Cc1nc2cnc(Oc3cccc(Cl)c3)nc2n(CCC#N)c1=O | 15.8 µM (active) | – |
| CCCc1cc(=O)oc2cc(OCc3nn[nH]n3)ccc12 | 12.6 µM (active) | – |
| NC[C@H]1O[C@H](n2cnc3c(N)ncnc32)C[C@@H]1O | – | -9.51% [at 11.4 µM] |
| Cc1ccccc1NC(=O)OCc1cn(-c2ccc(Cl)cc2)nn1 | 0.447 µM (active) | – |
| Cc1ccc(S(=O)(=O)N2CCN(Cc3ccccc3C(F)(F)F)CC2)cc1 | inactive | – |
| N[C@@H](Cc1ccccc1)C(=O)O | – | -14% [at 11.4 µM] |
| COc1ccc(O[C@H]2C=C[C@@H](c3ccccc3)O[C@H]2COC(=O)CC/C(C)=N\O[C@@H](C)c2cc(-c3c(C)cc(C)cc3C)no2)cc1 | – | -2.73% [at 11.4 µM] |
| Cc1nc2cnc(Nc3ccccc3)nc2n(CCC#N)c1=O | 0.631 µM (active) | – |
| Fc1cc2nc(-c3ccncc3)[nH]c2cc1F | 2 µM (active) | – |
| COc1cc(NC(=O)COC(=O)c2nc3nc(C)cc(C)n3n2)cc(OC)c1 | 14.1 µM (active) | – |
| CC(C)NC[C@H](O)c1cc(O)cc(O)c1 | inactive | – |
| O=S(=O)(c1ccccc1)N1CCC2(CCN(Cc3ccncc3)CC2)CC1 | inactive | – |
| COc1ccc(OC)c(C2C(C(=O)Nc3nc4ccccc4s3)=C(C)NC3=C2C(=O)CCC3)c1 (stereo not given) | 1.41 µM (active) | – |
| c1nc(NCCN2CCOCC2)c2cc(-c3ccc4c(c3)OCO4)ccc2n1 | 2.51 µM (active) | – |
| CC(C)=C1C(=O)C(c2ccccc2)=C2CN3C(=O)N(CCc4ccccc4)C(=O)[C@]3(Cc3ccccc3)[C@H]21 | inactive | – |
| COc1ccccc1CNc1ncncc1-c1ccccc1Cl | 10 µM (active) | – |
| Cc1cc(NC(=O)c2ccc(S(=O)(=O)Nc3ccccc3)cc2)no1 | 5.01 µM (active) | – |
| Cc1ccc([N+](=O)[O-])cc1NC(=S)NC(=O)CC(C)(C)C | 2 µM (active) | – |
| O=C(Nc1cccc(C(F)(F)F)c1)N(Cc1ccc(Cl)cc1)CC(O)C(F)(F)F (stereo not given) | 12.6 µM (active) | – |
| COc1ccc2c(c1)c(CC(=O)OCC(=O)O)c(C)n2C(=O)c1ccc(Cl)cc1 | inactive | – |
| CCCCOc1ccc(/C=C/C(=O)NCCc2nc3ccccc3[nH]2)cc1 | inactive | – |

| SMILES | AC50 | activity, negative = inhibition |
| --- | --- | --- |
| CCOc1cc(/C=C2\C(=O)N(Cc3ccc(C)cc3)C(C)=C2C(=O)OC)ccc1O | 14.1 µM (active) | – |
| C/C(CCC(=O)OC[C@@H]1O[C@H](C#Cc2ccccc2)C=C[C@@H]1Oc1ccc(C)cc1)=N/OC[C@@H](O)[C@H]1O[C@H]2OC(C)(C)O[C@H]2[C@@H]1O | – | 2.38% [at 11.4 µM] |
| CCC(=O)OCN1C(=O)C=CC1=O | 3.16 µM (active) | – |
| CCC(=O)Nc1ccc(C(=O)CSc2nnc(-c3ccc(O)cc3)n2CC2CCCO2)cc1OC (stereo not given) | inactive | – |
| Cn1c(CCN2CCCCC2)nc2cc([N+](=O)[O-])ccc21 | inactive | – |
| Cc1ccc(C)c(-c2nn(-c3cc(N4CCN(CCO)CC4)ccc3[N+](=O)[O-])c(=O)c3ccccc23)c1 | inactive | – |
| O=c1n(CCCN2CCN(c3cccc(Cl)c3)CC2)nc2ccccn12 | inactive | – |
| CS(=O)(=O)Nc1cccc(-c2cc(Nc3ccccc3)ncn2)c1 | 0.398 µM (active) | – |
| CC(=O)N/N=C/c1cc([N+](=O)[O-])ccc1OCCOc1ccccc1 | inactive | – |
| CCOC(=O)C1CCCN(C(=O)C2CCN(S(=O)(=O)N3CCC4(CC3)OCCO4)CC2)C1 (stereo not given) | inactive | – |
| Cc1ccc([N+](=O)[O-])cc1NC(=S)NC(=O)C(C)(C)C | 0.2 µM (active) | – |
| COc1ccc(O[C@H]2C=C[C@@H](c3ccccc3)O[C@H]2CO/N=C2/[C@H]3O[C@@H]3[C@@H](O)[C@H]3[C@H]2CCn2c(=O)n(-c4ccccc4)c(=O)n23)cc1 | – | 12.3% [at 11.4 µM] |
| CCc1ccc(N2CC(C)Cn3c2nc2c3c(=O)n(CCN3CCOCC3)c(=O)n2C)cc1 (stereo not given) | inactive | – |
| CCn1c(-c2ccccc2Cl)nn(CC(=O)Nc2ccc(OC)cc2)c1=S | inactive | – |
| O=C(c1cn(-c2ccccc2)nc1-c1cccs1)N1CCOCC1 | 15.8 µM (active) | – |
| NC(=S)Nc1cc2ccccc2c2ccccc12 | 0.0708 µM (active) | – |
| CC(=O)NC(CCS(C)(=O)=O)C(=O)Nc1c(F)cccc1F (stereo not given) | inactive | – |
| COC(=O)C/C=C\[C@@H](C)[C@@H](/C=N\O[C@@H]1O[C@H](COC(C)=O)[C@H](OC(C)=O)[C@H](OC(C)=O)[C@H]1OC(C)=O)OC | – | 8.95% [at 11.4 µM] |
| Cc1cc(OC(=O)c2ccccc2Cl)cc(=O)n1C | 3.55 µM (active) | – |
| Nc1nc(SCC(=O)Nc2ccccc2Sc2ccc(Cl)cc2)n[nH]1 | inactive | – |
| OC[C@H]1NC[C@@H](O)[C@@H](O)[C@H]1O | inactive | – |
| CC(C)c1ccc(CNc2cc(N3CCCC3)ccc2[N+](=O)[O-])cc1 | 3.16 µM (active) | – |
| O=C(OCc1nc2ccccc2s1)c1ccc(Br)s1 | 3.16 µM (active) | – |
| Cc1ccc2occ(/C=C/C(=O)O)c(=O)c2c1 | inactive | – |
| COc1ncc2nc(-c3cccs3)c(=O)n(CCc3ccccc3)c2n1 | 1.26 µM (active) | – |

| SMILES | AC50 | activity, negative = inhibition |
| --- | --- | --- |
| CCn1c(SCc2ccc(C)cc2)nnc1-c1nn(-c2ccccc2)ccc1=O | inactive | – |
| COc1ccc(CNc2ncncc2-c2cccnc2)c(OC)c1 | 3.16 µM (active) | – |
| COC(=O)N1CCC2(CC1)CN(C(=O)Nc1ccc(OC)cc1)C2 | inactive | – |
| C=C(Br)CN(C)CC(=C)Br | – | -4.98% [at 11.4 µM] |
| O=c1[nH][nH]c(C(F)(F)F)c1C=Nc1cccc(Cl)c1 | 12.6 µM (active) | – |
| O=c1[nH]ncn2cccc12 | inactive | – |
| C=CCOc1ccc(CNC(C)(C)CO)cc1OC | inactive | – |
| c1ccc(Nc2ncnc3ccc(-c4cccnc4)cc23)cc1 | 0.0794 µM (active) | – |
| CN1[C@@H]2CC[C@H]1CC(OC(c1ccccc1)c1ccccc1)C2 (stereo not given in full) | inactive | – |
| O=C(c1cnccn1)N1CCC2(CC1)CCN(c1ccccc1)CC2 | inactive | – |
| CCOC(=O)N/N=C(/C)c1ccc([N+](=O)[O-])o1 | 12.6 µM (active) | – |
| COC(=O)N1CCC2(CC1)CCN(c1ccccc1)CC2 | inactive | – |
| CCc1ccc(/C=C\C(=O)N2CCc3ccccc3C2)cc1 | 14.1 µM (active) | – |
| CCCn1nc2cc(C(=O)NCc3ccc4c(c3)OCO4)ccc2c1OCC | inactive | – |
| O=C(O)CN(CCN(CC(=O)O)CC(=O)O)CCN(CC(=O)O)CC(=O)O | inactive | – |
| Cc1nn(C(=O)c2ccco2)c(C)c1Sc1ccc(Br)cc1 | 14.1 µM (active) | – |
| CCOC(=O)c1[nH]c(C)c(C)c1C | 0.501 µM (active) | – |
| CCOc1nc(NCCc2ccc(OC)c(OC)c2)nc(NC(C)(C)CO)n1 | 5.01 µM (active) | – |
| CN1CCN(C(=O)C(C(=O)c2ccc(F)cc2)n2ccccc2=O)CC1 (stereo not given) | inactive | – |
| O=C(c1cc(C(F)(F)F)cc(C(F)(F)F)c1)N1CCC2(CC1)CCN(c1ncccn1)CC2 | inactive | – |
| COC(=O)Cc1c(C)nc2nc(NCc3ccccc3OC)[nH]n2c1=O | inactive | – |
| Cc1nc2cnc(N3CCN(C)CC3)nc2n(CCc2ccccc2)c1=O | 10 µM (active) | – |
| CN(C)Cc1ccccc1-c1nc(N2CCOCC2)c2ccccc2n1 | 20 µM (active) | – |
| NCc1nnn(Cc2ccccc2)c1N | – | 2.27% [at 11.4 µM] |
| Cn1c(SC2CCCCC2=O)nnc1-c1ccncc1 (stereo not given) | inactive | – |

| SMILES | AC50 | activity, negative = inhibition |
| --- | --- | --- |
| O=C(NCc1cccnc1)c1sc2cc(Cl)ccc2c1Cl | 1 µM (active) | – |
| COCCNc1ncnc2ccc(-c3ccoc3)cc12 | 15.8 µM (active) | – |
| O=c1c(-c2ccccc2)nc2cncnc2n1C1CC1 | 2 µM (active) | – |
| CCOC(=O)/C(C(N)=NCCCO)=C(/O)c1ccccc1 | inactive | – |
| CCCCOC(=S)NC(=O)c1sc2ccccc2c1Cl | 2 µM (active) | – |
| COc1ccc(C2C(=O)N(CCc3ccccc3)CC(=O)N2C2CCCC2)cc1 (stereo not given) | inactive | – |
| CCCC1C(=O)N(c2ccccc2)C1c1ccccc1 (stereo not given) | 12.6 µM (active) | – |
| O=C(CC1C(=O)NCCN1C(=S)Nc1ccccc1)Nc1ccc2c(c1)OCCO2 (stereo not given) | inactive | – |
| O=C1C=C(c2cccs2)CC(c2cccs2)C1n1cnc([N+](=O)[O-])c1 (stereo not given) | 3.16 µM (active) | – |
| Cc1noc(C)c1COc1ccc(C(=O)NCC2CCCO2)cc1 (stereo not given) | inactive | – |
| Cc1ccc(C)c(NC(=O)C2CC3c4ccccc4C2c2ccccc23)c1 (stereo not given) | inactive | – |
| CSc1nc(-c2ccc(C)cc2)[nH]c1S(=O)(=O)c1ccccc1 | 14.1 µM (active) | – |
| Cn1cc([N+](=O)[O-])c(C(=O)Nc2cc(Oc3cccnc3)cc([N+](=O)[O-])c2)n1 | 11.2 µM (active) | – |
| CSc1cccc(NC(=O)Nc2ccc(Cl)cc2)c1 | 5.01 µM (active) | – |
| Cc1nn(C(C)C(=O)N2CCc3ccccc32)c(C)c1[N+](=O)[O-] (stereo not given) | inactive | – |
| NCC[C@H](O)C(=O)N[C@H]1C[C@@H](N)[C@@H](O[C@H]2O[C@@H](CN)[C@@H](O)[C@@H](O)[C@@H]2O)[C@@H](O)[C@@H]1O[C@H]1O[C@@H](CO)[C@@H](O)[C@@H](N)[C@@H]1O | inactive | – |
| Cc1ccc(NC(=O)Nc2nc(-c3ccc(C)s3)cs2)cc1 | 1.58 µM (active) | – |
| O=C(Oc1ccc2c(c1)CN(Cc1ccccc1)CO2)c1ccccc1 | – | -14.3% [at 2.29 µM] |
| Cc1ccc2c(c1)N(CCC(=O)NCc1ccc3c(c1)OCO3)C(=O)CO2 | 15.8 µM (active) | – |
| O=C(/C=C\c1ccc(O)c(O)c1)O[C@@H]1C[C@](O)(C(=O)O)C[C@@H](O)[C@@H]1O | inactive | – |
| CN1CCCN([C@@H](c2ccccc2)c2ccc(Cl)cc2)CC1 | inactive | – |
| CCN1C(=O)C(O)(CC(=O)/C=C/C=C/c2ccccc2)c2ccccc21 (stereo not given) | 10 µM (active) | – |
| CCCCOc1cc(C[C@@H]2CNC(=O)N2)ccc1OC | 10 µM (active) | – |
| CCCC(=O)Nc1nc(C(=O)OCC)cs1 | 15.8 µM (active) | – |
| O=S(=O)(c1ccccc1)N1CCC2(CCCN(Cc3ccncc3)C2)CC1 | 12.6 µM (active) | – |
